SMILES strings stand for the structures.

From ChEMBL document CHEMBL2218924, “A broad activity screen in support of a chemogenomic map for kinase signalling research and drug discovery” (Biochem J, 2013) come the findings set out here.

In this test the target is PAS domain-containing serine/threonine-protein kinase (Homo sapiens) (UniProt Q96RG2). Particulars: at 1 µM.
Chain of PAS domain-containing serine/threonine-protein kinase (Homo sapiens) (Q96RG2 whole entry, the tested form may be a part): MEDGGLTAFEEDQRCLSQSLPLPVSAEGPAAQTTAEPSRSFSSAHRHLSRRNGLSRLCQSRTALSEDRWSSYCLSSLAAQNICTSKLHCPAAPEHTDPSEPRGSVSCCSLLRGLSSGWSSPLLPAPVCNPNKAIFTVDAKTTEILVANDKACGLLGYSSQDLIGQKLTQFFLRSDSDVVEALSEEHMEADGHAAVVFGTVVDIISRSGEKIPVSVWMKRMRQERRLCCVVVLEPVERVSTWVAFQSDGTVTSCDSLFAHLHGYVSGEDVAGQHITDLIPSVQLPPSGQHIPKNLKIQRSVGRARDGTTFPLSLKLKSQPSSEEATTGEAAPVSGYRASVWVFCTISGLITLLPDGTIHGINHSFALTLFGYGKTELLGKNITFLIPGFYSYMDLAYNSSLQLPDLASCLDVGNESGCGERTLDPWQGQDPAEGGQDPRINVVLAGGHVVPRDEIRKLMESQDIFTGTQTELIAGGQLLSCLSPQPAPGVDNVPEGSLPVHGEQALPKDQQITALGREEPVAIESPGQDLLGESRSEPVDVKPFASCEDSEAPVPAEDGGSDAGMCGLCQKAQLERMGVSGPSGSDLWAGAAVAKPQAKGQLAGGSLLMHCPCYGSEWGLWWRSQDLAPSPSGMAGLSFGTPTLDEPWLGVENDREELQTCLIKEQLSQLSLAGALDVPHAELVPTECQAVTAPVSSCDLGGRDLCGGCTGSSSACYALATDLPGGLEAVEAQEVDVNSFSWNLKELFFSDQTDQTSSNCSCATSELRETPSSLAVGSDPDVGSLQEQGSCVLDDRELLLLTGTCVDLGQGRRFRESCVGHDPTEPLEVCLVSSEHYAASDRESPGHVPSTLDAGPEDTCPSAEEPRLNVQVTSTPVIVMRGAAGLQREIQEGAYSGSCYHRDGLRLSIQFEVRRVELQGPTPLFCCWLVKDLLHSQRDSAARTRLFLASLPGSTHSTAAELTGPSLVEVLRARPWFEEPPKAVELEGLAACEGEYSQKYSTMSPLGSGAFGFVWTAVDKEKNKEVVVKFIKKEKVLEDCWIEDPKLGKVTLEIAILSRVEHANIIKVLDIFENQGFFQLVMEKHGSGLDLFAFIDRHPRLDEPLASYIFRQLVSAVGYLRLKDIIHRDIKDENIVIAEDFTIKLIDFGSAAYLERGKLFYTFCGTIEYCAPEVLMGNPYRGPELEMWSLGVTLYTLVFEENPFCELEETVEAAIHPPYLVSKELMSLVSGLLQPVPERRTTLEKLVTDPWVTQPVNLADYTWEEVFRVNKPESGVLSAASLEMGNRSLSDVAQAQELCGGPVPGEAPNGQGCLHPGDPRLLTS
Broadly, the residual activity is the signal under treatment as a percentage of the control signal. Consider `CCCC(=O)Oc1ccc2[nH]c(C(=O)c3cc4ccccc4[nH]3)cc2c1`, for which the residual activity came out at 122%.
As for `Nc1ccc2ncnc(NCCc3ccc(Oc4ccccc4)cc3)c2c1`, the residual activity stood at 107%.
For the molecule `O=[N+]([O-])c1ccc(-c2nc(-c3ccc(F)cc3)c(-c3ccncc3)[nH]2)cc1`, the residual activity was 126%.
`Nc1nccc(-c2c(-c3ccc(F)cc3)ncn2C2CCNCC2)n1`: the residual activity amounted to 129%.
To `CC(C)(C)n1nc(Cc2cccc3ccccc23)c2c(N)ncnc21` belongs 116%; to `Cc1nc2cc3nc(-c4cccs4)cnc3cc2n1C`, 98%.
As for `N#C/C(=C\c1ccc(O)c(O)c1)C(=O)NCc1ccccc1`, the residual activity amounted to 100%.
To `CCCCc1c(-c2ccc(OC)cc2)[nH]c2nccnc12` belongs 102%.
As to `CCCCc1c(-c2ccc(O)cc2)[nH]c2nccnc12`, the residual activity was 146%.
`O=C1NC(=O)c2c1c1c3ccccc3[nH]c1c1[nH]c3cc(Br)ccc3c21`: the residual activity was determined as 89%.
Consider `O=C1NC(=O)c2c1c1c3ccccc3[nH]c1n1cncc21`, for which the residual activity was 57%.
To `CN(C)CCCn1cc(C2=C(c3c[nH]c4ccccc34)C(=O)NC2=O)c2ccccc21` belongs 74%.
Turning to `O=C(O)/C=C/c1cc(Br)c(Br)c(Br)c1Br`, the residual activity is 63%.
Regarding `CC#CC(=O)Nc1cc2c(Nc3ccc(F)c(Cl)c3)ncnc2cn1`, the residual activity worked out at 101%.
With `Nc1n[nH]c2nnc(-c3c(-c4ccccc4)nn4ccccc34)cc12`, the residual activity came out at 104%.
Regarding `COc1cc2ncnc(Nc3ccc(NC(=O)c4ccccc4)cc3)c2cc1OC`, the residual activity came to 133%.
Take `Nc1nc(Nc2ccc(S(N)(=O)=O)cc2)nn1C(=S)Nc1c(F)cccc1F`: the residual activity was 108%.
For `c1ccc(-c2cnc(Nc3ccc(OCCN4CCCC4)cc3)s2)cc1`, the residual activity was 81%.
With `CC(C)c1nn(-c2c(Cl)cccc2Cl)c2nc(Cc3ccc(OCCO)cc3)[nH]c(=O)c12`, the residual activity was found to be 142%.
